Compound activity (PubChem)
Most compounds without a hit are left out; they make up all but 0.64% or so of the library.
TRb-SRC2 inh: disrupts binding of human TR beta to SRC2; AID 1469; P10828; 0.065% of 280,000 active; Potency, µM (doses to about 106 µM), for inactives: at the top dose activity change, negative = inhibition, most hits filed as inhibitors; TRbeta-SRC2 peptide binding, fluorescence polarization; receptor liganded with 1 µM T3;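 further: plate controls were bound peptide for no effect and peptide without receptor for full effect; nearly all actives have a fitted effect of over 50% in size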
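Assay buffer: 20 mM Tris-HCl, 100 mM NaCl, 10% glycerol, 1 mM EDTA, 0.01% NP-40, 1 mM DTT, 1 uM T3, 5% DMSO; TRb LBD 0.6 uM, Texas Red SRC2 20 nM; FP after 5 hr.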
TexasRed fluor: Texas Red fluorescence interference in TRb-SRC2 counter-screen; TRb/SRC2 Texas Red total fluorescence interference; Potency, µM (titrated, usually from 106 µM), for inactives: at the top dose fluorescence change, negative = quenching; 0.29% of 280,000 active; AID 1479; active means well fitted curve in either direction with a large enough effect; inconclusive means small, poorly fitted or top-dose-only effect
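Flags fluorescent or light-absorbing compounds by total fluorescence, S + 2P, at 555 nm excitation and 632 nm emission. Mixture: 20 nM Texas Red SRC2 peptide, 0.6 uM human TRb LBD, 1 uM T3, 5% DMSO; compound exposure 5 h at ambient temperature.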
RECQ1 helicase: inhibitors of human RECQ1 DNA helicase; P46063; RECQ1 DNA unwinding, red fluorescence kinetic read; Potency, µM (doses to about 57.3 µM), inactives show at the highest dose activity, negative = inhibition, most hits filed as inhibitors; 0.54% of 240,000 active; AID 2549;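 further: plate controls were vehicle for no effect and no enzyme for full effect; nearly all actives have a fitted effect of over 30% in size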
Target sequence (P46063 whole entry, looked up): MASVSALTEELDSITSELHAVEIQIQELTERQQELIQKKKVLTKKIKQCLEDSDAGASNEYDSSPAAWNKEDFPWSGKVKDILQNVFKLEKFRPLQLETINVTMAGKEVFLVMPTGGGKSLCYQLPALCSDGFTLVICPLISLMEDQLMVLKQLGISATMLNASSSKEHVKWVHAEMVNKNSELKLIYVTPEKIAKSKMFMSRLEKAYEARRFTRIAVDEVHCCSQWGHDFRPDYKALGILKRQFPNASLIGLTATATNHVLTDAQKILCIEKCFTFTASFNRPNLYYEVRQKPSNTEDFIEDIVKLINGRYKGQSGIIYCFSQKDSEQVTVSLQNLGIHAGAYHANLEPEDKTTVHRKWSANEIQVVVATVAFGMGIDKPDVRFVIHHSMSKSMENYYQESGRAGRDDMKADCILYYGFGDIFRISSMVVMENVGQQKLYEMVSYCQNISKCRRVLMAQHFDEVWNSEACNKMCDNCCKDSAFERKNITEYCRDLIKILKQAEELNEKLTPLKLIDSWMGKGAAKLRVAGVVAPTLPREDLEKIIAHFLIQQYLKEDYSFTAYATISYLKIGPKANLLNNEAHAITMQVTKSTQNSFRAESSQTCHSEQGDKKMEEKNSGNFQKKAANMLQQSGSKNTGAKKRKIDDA
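RECQ1T1 50 nM; forked duplex (20 bp + 30-nt ss tails) 200 nM, ATP 2 mM final; pH 8.0, 2 mM MgCl2, 2.5 ug/ml poly(dI-dC); 15 min compound preincubation; discontinuous kinetic read over 2 h at RT.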
BLM helicase inh: inhibitors of human Bloom syndrome helicase BLM | recombinant BLM DNA unwinding, fluorescence dequenching | Potency, µM (top dose mostly 56.1 µM), inactives show top-dose activity change, negative = inhibition, most hits filed as inhibitors | 0.2% of 350,000 active;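 further: plate controls were vehicle for no effect and no enzyme for full effect; nearly all actives have a fitted effect of over 35% in size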
The depositor's hits bear a star; u = inconclusive; x = no result shown; [ ] = remark or other dose. Unless noted, the call rests on the fitted dose curve; in most records, active means well fitted curve in the direction sought with a large enough effect; inconclusive means small, poorly fitted or top-dose-only effect, or another doubt; inactive means no such curve, though single readings can be large; an effect the other way counts as inactive or inconclusive. Unless noted, on the % scale 0 is the no-effect control and ±100 the full control effect; potency means the concentration at half of the fitted maximal effect.

SMILES | TRb-SRC2 inh | TexasRed fluor | RECQ1 helicase | BLM helicase inh
COc1cccc(/C=C/C(=O)OCC(=O)NCC2CCCO2)c1OC (centres undefined) | -17.0%[53 µM] | 70.8µM*[quencher] | -6.9% | 4.2%
Cc1ccc(N=C2NC(=O)S/C2=C\c2ccco2)cc1 | 6.1% | 12.2% | -8.5% | 22.4µM*
COc1ccc(C2c3c(n(C)c4ccccc34)C(=O)N2CC(=O)Nc2ccc(Cl)cc2)cc1 (centres undefined) | -2.4% | -2.5% | x | -2.2%
O=c1cc2c(=O)oc3cc(O)c(O)oc3c2c(O)c1O | 6.3% | -4.8% | 4.47µM* | -5.5%
CC(=O)N1CCN(c2ccc(NCc3ccc4c(c3)OCO4)cc2)CC1 | 39.8µM* | 11.8% | -0.9% | -10.0%
Cn1cc(S(=O)(=O)c2cccc(Cl)c2)c(=O)c2cc(F)c(N3CCN(c4ccccc4)CC3)cc21 | -29.8% | 158µM*[quencher] | x | -10.6%
COc1cc(-c2cc(=O)c3c(O)c(OC)c(OC)c(OC)c3o2)cc(OC)c1OC | 1.0% | -4.2% | -12.4% | -15.7%
COc1cc(-c2ccc(N=Nc3ccc4c(S(=O)(=O)O)cc(S(=O)(=O)O)c(N)c4c3O)c(OC)c2)ccc1N=Nc1ccc2c(S(=O)(=O)O)cc(S(=O)(=O)O)c(N)c2c1O | 25.1µM* | 15.8µM*[fluorescent] | 4.47µM* | u
CCO[C@H]1OC(C(=O)N2CCN(Cc3ccc4c(c3)OCO4)CC2)=C[C@@H](c2csc3ccccc23)[C@@H]1CCCO | -3.1% | 0.8% | -17.0% | -10.3%
Cc1ccc(-c2nc3cccnc3s2)cc1NC(=O)Cc1ccccc1 | -20.7% | 100µM*[quencher] | x | -13.4%
COc1cccc(C2CC(=O)Nc3c2c(=O)nc2c(C)cccn32)c1 (centres undefined) | -2.3% | 4.4% | x | -3.1%
Cc1ccc(NC(=O)CCS(=O)(=O)c2ccc(Br)s2)cc1 | x | x | x | -5.7%
CC(=O)Nc1ccc(NC2=C/C(=N/S(=O)(=O)c3cccs3)c3ccccc3C2=O)cc1 | -16.8% | -24.0% | 11.9% | 22.4µM*
COc1cc2ccccc2cc1C(=O)Nc1ccc2oc(-c3cccc(C)c3)nc2c1 | u | 3.16µM*[quencher] | x | -14.1%
O=C1c2c(O)cc(O)cc2O[C@H](c2ccc(O)c(O)c2)[C@@H]1O | 1.3% | -5.9% | 17.8µM* | -8.4%
O=C(NCc1ccccc1)c1ccc2nc(-c3ccco3)c(-c3ccco3)nc2c1 | 4.8% | u | u | 14.1µM*
CCCn1cc(S(=O)(=O)c2ccc(C)c(C)c2)c(=O)c2cc(F)c(N3CCCCC3)cc21 | -20.5% | 282µM*[quencher] | x | 0.1%
CC(=O)c1ccc(NC(=O)CSc2nnc(-c3ccco3)c(-c3ccco3)n2)cc1 | -4.4% | -0.5% | -7.2% | 7.94µM*
COc1ccc(-c2nc(CSCC(=O)N3CCN(c4cccc(C)c4C)CC3)c(C)o2)cc1OC | -5.3% | -0.7% | x | -1.1%
Cc1ccccc1Cc1c(C)nc2nc(SCC(=O)N(C)c3ccccc3)nn2c1C | 7.4% | -0.4% | x | -4.1%
Cc1cccc(S(=O)(=O)c2cn(C)c3cc(N4CCN(c5ccccc5)CC4)c(F)cc3c2=O)c1 | u | 56.2µM*[quencher] | x | 2.0%
CCOC(=O)N1CCN(Cc2nc3cc(NC(=O)c4ccccc4[N+](=O)[O-])ccc3n2C(C)C)CC1 | u | 8.91µM*[quencher] | x | -0.7%
CC(=O)c1ccsc1-c1c(C)cc2oc(=O)cc(-c3ccccc3)c2c1C | -3.0% | -32.9% | 22.4µM* | -8.8%[75.6 µM]
N#C/C(=C\c1ccc(OCc2ccc(Cl)cc2Cl)cc1)c1nc2ccccc2[nH]1 | -25.7%[53 µM] | 282µM*[quencher] | x | -8.3%
Cc1csc(NC(=O)c2cc(-c3ccco3)nc3ccccc23)n1 | -20.6%[53 µM] | 7.08µM*[quencher] | -11.5% | u
SMILES | TRb-SRC2 inh | TexasRed fluor | RECQ1 helicase | BLM helicase inh
CCO[C@H]1OC(C(=O)N2CCN(Cc3ccc4c(c3)OCO4)CC2)=C[C@@H](c2cn(C(C)=O)c3ccccc23)[C@@H]1CCCO | -5.8% | 0.2% | 35.5µM* | -4.2%
Cn1c(=O)c(C(=O)COC(=O)c2cc(-c3ccco3)nc3ccccc23)c(N)n(CC2CC2)c1=O | 7.5% | -5.6% | 31.6µM* | u
C=CC1=C(C)C2=NC1=CC1=NC(=CC3=NC(=CC4=NC(=C2)C(C)=C4CCC(=O)O)C(CCC(=O)O)=C3C)C(C=C)=C1C.[Zn] | 12.6µM* | 28.2µM*[fluorescent] | 12.6µM* | 35.5µM*
Cc1ccc(NC(=O)Cn2c(=O)n(-c3ccccc3)c(=O)c3ccc(C(=O)NCc4ccc5c(c4)OCO5)cc32)cc1 | 4.1% | 0.3% | x | -4.7%
CC1=C(C#N)C(=O)N(C2CCS(=O)(=O)C2)C(=O)/C1=C\c1ccco1 (centres undefined) | 5.7% | -23.6% | 3.16µM* | 7.08µM*
CN(C)c1ccc(/C=C/c2ccc3ccccc3[n+]2C)cc1 | u | 22.8% | u | u
COc1ccc(OC)c(-c2nc3cc4ccccc4cc3nc2-c2ccccc2)c1 | -0.9% | -4.1% | 3.16µM* | -10.6%
